HT1080NT lethal: qHTS for induction of synthetic lethality in tumor cells producing 2HG: qHTS for the HT-1080-NT fibrosarcoma cell line; HT-1080-NT fibrosarcoma viability, CellTiter-Glo ATP luminescence, 48 h; Potency, µM (series often up to 46.1 µM), for the others: at the highest dose activity, negative = less viability, usual class: cytotoxic; 360,000 compounds, 1.6% hits;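 note: NT is the 2HG producing partner of a matched IDH1 knockdown line; potency is the fitted concentration of half-maximal effect; 0% = DMSO-treated cells and -100% = media-only wells without cells; nearly all actives have a fitted effect of over 55% in size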
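Fibrosarcoma NT cells, 750 per well in 5% FBS RPMI, were exposed to compound for 48 hours. Viability: CellTiter-Glo luminescence.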
HepG2 tox: qHTS for Inhibitors of TGF-b: Cytotox Counterscreen; AID 588856, 2011; 410,000 compounds, 0.76% hits; HepG2 CAGA-GFP viability, ATP luminescence, 18 h; Potency, µM (series often up to 46.1 µM), inactives show top-dose activity change, negative = cytotoxicity, actives largely listed as cytotoxic; note: potency is the fitted concentration of half-maximal effect
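CellTiter-Glo luminescence gave cytotoxicity after 18 hours at 37 degrees C. The cells were HepG2 CAGA-GFP in 1% FBS DMEM, stimulated with 500 pg/mL TGF-beta after compound addition. %Activity was normalised to no-cell wells (complete cell-killing) and DMSO (no toxicity), and curves were fitted and classified.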
HT1080 IDH1KD tx: qHTS for induction of synthetic lethality in tumor cells producing 2HG: qHTS for the HT-1080-IDH1KD cell line | HT-1080 IDH1 knockdown viability, ATP luminescence, 48 h | Potency, µM (highest dose often 46.1 µM), inactives show at the top dose activity, negative = toxicity, actives largely listed as cytotoxic | 360,000 compounds, 2% hits;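 note: potency is the fitted concentration of half-maximal effect; 0% = DMSO wells and -100% = cell-free medium wells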
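IDH1KD HT-1080 cells, 750/well, RPMI + 5% FBS; compound pinned after 2 h settling; 48 h, 37 °C; CellTiter-Glo luminescence; % activity normalised to DMSO and no-cell wells; curves fitted, classed by r2 and efficacy.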
Giardia kill: Small Molecules that selectively kill Giardia lamblia: qHTS; 340,000 compounds, 0.15% hits; Giardia lamblia trophozoite viability; activity change, % at 7.66 µM, hits read low; in the data active = activity change below about -80%; inconclusive = between about -30% and that limit;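 note: parasites exposed to compound for two days anaerobically before the ATP read; % is set by controls: 0 for no effect and ±100 for the full control effect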
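Trophozoite viability was measured as ATP-dependent luminescence, read 15-30 min after reagent addition. Before that, parasites at 100 cells/well were exposed to compounds for 48 h, anaerobically, at 37 deg C.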
TGFb SMAD3 inh: qHTS for Inhibitors of TGF-b. HepG2 CAGA-GFP TGF-b/SMAD3 reporter, GFP fluorescence, 18 h; TGF-beta stimulated, 500 pg/mL final. Potency, µM (titrated, usually from 46.1 µM), for inactives: at the highest dose activity, negative = inhibition, usual class: inhibitors. 410,000 compounds, 1.2% hits; note: potency is the fitted concentration of half-maximal effect; % is set by controls: 0 for no effect and ±100 for the full control effect; nearly all actives have a fitted effect of over 65% in size
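HEPG2 CAGA-GFP reporter cells (1000/well, DMEM with 1% FBS) received compounds, then recombinant TGF-beta at 500 pg/mL final for 18 hours at 37 degrees C. Per-cell GFP summed per well was normalised to unstimulated and stimulated DMSO controls before curve fitting.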
IL1B secr inh: qHTS for Inhibitors of Inflammasome Signaling: IL-1-beta AlphaLISA Primary Screen; 360,000 compounds, 4.7% hits; AID 743279, 2014; activity change, % at 57.5 µM; THP-1 LPS/ATP IL-1B secretion, AlphaLISA, 16 h; stronger effect = lower value; in the data active = activity change below about -50%; inconclusive = mostly about -30% to -49%; note: % is set by controls: 0 for no effect and ±100 for the full control effect
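Secreted IL-1B measured by AlphaLISA bead assay after 16 h compound exposure of THP-1 cells; compounds (final up to 57.5 uM) added 1 h before LPS (250 ng/mL) and ATP (1.25 mM) stimulation; lower signal means less secretion.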
Starred values were filed as active, the others as inactive; ? = inconclusive; nt = no result given; ! = not active in a repeat. An excerpt weighted towards active compounds, which were near 6.5% of everything screened. Unless noted, calls come from the whole dose curve; as a rule, active = well fitted curve in the direction sought with a large enough effect; inconclusive = small, poorly fitted or top-dose-only effect, or another doubt; inactive = no such curve, though single readings can be large; an effect the other way counts as inactive or inconclusive.

SMILES	HT1080NT lethal	HepG2 tox	HT1080 IDH1KD tx	Giardia kill	TGFb SMAD3 inh	IL1B secr inh
CCCCCCCC(=O)N/N=C/c1ccc([N+](=O)[O-])o1	-1.9%	-107.8%	-0.6%	-88.0*	?	13.5
O=Nc1c(O)[nH]c2ccc(F)cc12	-3.9%	-12.2%	0.3%	5.6	-9.4%	-88.1*
CCCCOCCCNC(=O)C[C@@H]1C[C@@]2(C(=O)OC)CCCCC=C2N(Cc2ccccc2)C1=O	-0.3%	nt	13.3%	nt	nt	-8.1
Cc1ccc(CNC(=O)CN2C(=O)C3CCCCN3c3ccc(C(=O)N4CCCC4)cc32)cc1 (stereo unspecified)	nt	2.2%	nt	nt	?	nt
C[C@H]1C[C@@H]2[C@H]([C@@H](O)C[C@@]3(C)[C@H]2CC[C@]3(O)C(=O)CO)[C@@]2(C)C=CC(=O)C=C12	?	-24.9%	?	10.7	23.4%	nt
Cc1sc2nc(CN3CCOCC3)nc(Cl)c2c1C	2.2%	10.3%	-5.0%	-7.9	1.1%	-95.7*
Cc1ccc(S(=O)(=O)NCc2ccncc2)cc1	-16.2%	-6.7%	6.51µM*	27.1	?	42.4
CCOc1ccc(NS(=O)(=O)c2ccc3[nH]c4c(c3c2)CCCC4)cc1	nt	11.2µM*	nt	nt	11.2µM*	nt
Cc1cccc(-c2noc(-c3csc([C@@H]4C[C@H](O)[C@@H](CO)O4)n3)n2)c1	?	-15.9%	0.9%	nt	1.8%	-20.7
C=CCC1NS(=O)(=O)OC(CCc2ccccc2)C1O (stereo unspecified)	7.5%	7.9%	9.0%	-4.5	-1.7%	23.1
CCCCOc1cccc(C(=O)NC(=S)Nc2ccc(Cl)c(C(=O)O)c2)c1	-5.7%	-16.8%	-10.1%	9.5	18.3%	11.2
CSc1ccc(CN(C)C(=O)c2ccc(S(=O)(=O)Nc3ccccc3)cc2)cc1	1.0%	-44.2%	-16.4%	24.8	?	-50.0*
Nc1cccc2c1C(=O)N(C(=O)/C=C/c1ccc(F)cc1)C2=O	?	0.2%	18.4µM*	5.6	?	-77.5*
COc1ccc2c(c1)C(C)=CC(C)(C)N2S(=O)(=O)c1ccc(NC(C)=O)cc1	?	-14.9%	?	34.2	?	66.6
COc1cc(/C=N/Nc2ccc(F)cc2F)cc(OC)c1O	-16.8%	-27.9%	?	-8.5	?	-88.8*
CC1(C)CC(=O)C2=C(C1)NC(SCC(=O)Nc1ccccc1)=C(C#N)C21CCCCC1	?	-35.8%	-16.3%	9.6	?	?
CC(C)CCNC(=O)C(CC(C)C)N(Cc1ccc2c(c1)OCO2)C(=O)c1snc(C(N)=O)c1N (stereo unspecified)	-7.6%	-4.5%	-15.6%	10.3	29.1%	-57.1*
CCCNC(=O)c1cc(S(=O)(=O)N2CCCCC2)ccc1N1CCOCC1	-0.9%	-4.1%	-1.7%	1.6	?	6.5
O=C(c1cccc(Cl)c1)N1CCC(=O)N([C@H](COCc2cccc(Cl)c2)Cc2ccccc2)CC1	?	nt	16.4µM*	nt	nt	?
COc1ccc(CN2CCN(C(=O)c3ccc(S(=O)(=O)N4CCCCCC4)cc3)CC2)cc1F	-15.8%	-17.3%	-26.3%	-18.2	?	-20.6
CCN(CC)S(=O)(=O)c1ccc(NC(=O)c2cccs2)cc1	-1.4%	6.5%	-2.5%	20.1	2.1%	-52.3*
COc1ccc(NC(=S)NCCc2c[nH]c3ccccc23)cc1	1.5%	-10.4%	1.9%	-13.2	-4.1%	-17.1
CC(=O)c1cccc(NC(=O)Cn2c(-c3cncs3)nc3ccccc32)c1	nt	-19.6%	nt	nt	8.3%	nt
CCN(CC)c1ccc(/C=N\NC(=O)c2cccc3cc[nH]c23)cc1	?	-3.5%	5.17µM*	3.3	-25.2%	15.4
O=S(=O)(Nc1ccc(-c2ccc(N3CCCCCC3)nn2)cc1)c1ccc(C(F)(F)F)cc1	nt	-12.3%	nt	nt	-28.2%	nt
SMILES	HT1080NT lethal	HepG2 tox	HT1080 IDH1KD tx	Giardia kill	TGFb SMAD3 inh	IL1B secr inh
Cc1ccc2[nH]c(=O)c(CN(Cc3ccc4c(c3)OCO4)Cc3nnnn3C3CCCC3)cc2c1	-2.0%	-12.5%	-1.5%	15.4	-28.4%	-55.8*
CCOc1ccc(-c2nc3n(c(=O)c2C#N)CCCS3)cc1	-20.3%	5.2%	-3.6%	0.9	-12.7%	?
COc1ccc(OC)c(CCNC(=O)CS(=O)(=O)Cc2nc(-c3cccc(Cl)c3)oc2C)c1	nt	-41.9%	nt	nt	15.8µM*	nt
COc1ccc(CN(C(=O)c2snc(C(N)=O)c2N)C(CC(C)C)C(=O)NC2CCCCC2)cc1 (stereo unspecified)	-29.0%	-0.2%	?	44.7	?	-71.0*
N#CCCN1CCN(C(=S)c2ccc(-c3cccc(Cl)c3)o2)CC1	-5.5%	-20.5%	-28.1%	-3.9	?	-24.4
CCN1CCN(CCNC(=O)CSCc2nc(-c3ccc(OC)c(OC)c3)oc2C)CC1	4.8%	-18.8%	5.6%	-4.1	-4.1%	0.5
Cc1cc(C)nc(-n2nc(C)cc2NC(=O)CN2CCCC2)n1	14.6%	-1.7%	1.3%	-10.4	-12.8%	3.2
O=C(c1ccco1)N1CCN(C(=O)c2ccc(-c3cccc(C(F)(F)F)c3)o2)CC1	-28.7%	-1.7%	-21.7%	-3.7	-10.4%	-70.3*
O=C(CN(c1cccc(C(F)(F)F)c1)S(=O)(=O)c1ccc(Cl)c([N+](=O)[O-])c1)NCc1ccc(F)cc1	?	-47.2%	?	0.8	?	-99.3*
COc1cccc(Cl)c1NC(=O)N1CCc2c([nH]c3ccccc23)C1C(F)(F)F (stereo unspecified)	20.6µM*	-38.5%	?	-6.3	?	-7.9
COc1cc(Cl)c(C)cc1NC(=O)c1ccccc1NC(=O)CN1CCN(c2ccccn2)CC1	?	-5.7%	-19.2%	37.5	19.4%	-66.3*
Cc1ccc2nc(NC(=O)c3ccc(S(=O)(=O)N4CCCc5ccccc54)cc3)sc2c1	18.4µM*	-26.6%	16.4µM*	3.5	-0.8%	5.4
COc1cc(Nc2ncc3c(n2)CCN(Cc2cc(Br)cs2)C3)cc(OC)c1	nt	-30.4%	nt	nt	?	nt
Cc1cccc(NC(=O)CCN2C(=O)c3ccccc3C2=O)c1	-2.2%	-18.4%	1.4%	-20.7	-4.9%	-22.2
CCOC(=O)CSC1=NC(=O)/C(=C\c2ccc(OC(C)=O)cc2)S1	?	-14.1%	?	-12.6	35.1%	-61.6*
CCN(CC)C(=O)Oc1ccc2oc(=O)cc(-c3cc4cccc(OC)c4o3)c2c1	15.0%	-2.0%	1.7%	-23.1	11.2%	-64.7*

Screens (PubChem BioAssay)
